# Laboratory results reported in PubChem BioAssay (Tox21).
# Where “and” joins values, the source holds several entries; their conditions need not be identical. Identical values can stand only once. Some compounds were tested as several samples or in several runs, with calls that do not always agree. Calls of active or inactive are those of the source. Where a call stands in place of a potency, no number is given. Unless noted, calls come from the whole dose curve; as a rule, active = well fitted curve in the direction sought with a large enough effect in the repeat runs; inconclusive = weak or mixed curves; inactive = no such curve, though single readings can be large; an effect the other way counts as inactive or inconclusive.
# Tests used:
# [1] = qHTS assay to identify small molecule antagonists of the glucocorticoid receptor (GR) signaling pathway - cell viability counter screen (AID 720693); note: nearly all actives have a fitted effect of over 55% in size; note: potency is the fitted concentration of half-maximal effect
# [2] = qHTS assay for identifying genotoxic compounds that show differential cytotoxicity against isogenic chicken DT40 cell lines with known DNA damage response pathways - wild type cell line (AID 743012); note: nearly all actives have a fitted effect of over 60% in size; note: potency is the fitted concentration of half-maximal effect
# Summary of the method: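 Viability of DNA repair-proficient chicken DT40 cells was assessed by CellTiter-Glo luminescence following 40 h compound exposure at 37 C/5% CO2.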
# [3] = qHTS assay for identifying genotoxic compounds that show differential cytotoxicity against isogenic chicken DT40 cell lines with known DNA damage response pathways - Rev3 mutant cell line (AID 743014); note: nearly all actives have a fitted effect of over 55% in size; note: potency is the fitted concentration of half-maximal effect
# [4] = qHTS assay for identifying genotoxic compounds that show differential cytotoxicity against isogenic chicken DT40 cell lines with known DNA damage response pathways - Rad54/Ku70 mutant cell line (AID 743015); note: nearly all actives have a fitted effect of over 60% in size; note: potency is the fitted concentration of half-maximal effect
# [5] = qHTS assay to identify small molecule antagonists of the androgen receptor (AR) signaling pathway - cell viability counter screen (AID 743033; note: nearly all actives have a fitted effect of over 45% in size)
# [6] = qHTS assay to identify small molecule antagonists of the androgen receptor (AR) signaling pathway using the MDA cell line - cell viability counter screen (AID 743041; note: nearly all actives have a fitted effect of over 45% in size; note: potency is the fitted concentration of half-maximal effect)
# Summary of the method: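 Using the breast carcinoma line MDA-kb2 AR-luc, test chemicals were co-incubated with R1881 for 16 h; CellTiter-Fluor reagent, added at 15.5 h, provided a fluorescence measure of live cells.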
# [7] = qHTS assay to identify small molecule antagonists of the thyroid receptor (TR) signaling pathway - cell viability counter screen (AID 743064); note: nearly all actives have a fitted effect of over 50% in size; note: potency is the fitted concentration of half-maximal effect
# Summary of the method: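 Rat GH3 pituitary tumor cells stably expressing two TR response elements driving luciferase were plated, rested 4 h, then dosed with library compounds and T3 (1 nM final). After 23.5 h at 37 °C, CellTiter-Fluor was added for 30 min and fluorescence recorded.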
# [8] = qHTS assay to identify small molecule antagonists of the thyroid receptor (TR) signaling pathway (AID 743065); note: nearly all actives have a fitted effect of over 55% in size; note: potency is the fitted concentration of half-maximal effect
# Summary of the method: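 Antagonism measured as loss of luciferase signal in GH3 cells stably carrying a TRE-luciferase reporter, co-treated with compound and T3 (1 nM final) for 23.5 h at 37 C. Viability was read in the same well by CellTiter-Fluor.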
# [9] = tested on: thyroid hormone receptor (rat, GH3 cells); test: qHTS assay to identify small molecule agonists of the thyroid receptor (TR) signaling pathway (AID 743066; calls by dose curve)
# [10] = qHTS assay to identify small molecule antagonists of the estrogen receptor alpha (ER-alpha) signaling pathway - cell viability counter screen (AID 743074; calls by dose curve; note: nearly all actives have a fitted effect of over 45% in size)
# [11] = qHTS assay to identify small molecule antagonists of the estrogen receptor alpha (ER-alpha) signaling pathway using the BG1 cell line - cell viability counter screen (AID 743081);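 note: compound given together with 17beta-estradiol as the ER stimulus; nearly all actives have a fitted effect of over 45% in size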; note: potency is the fitted concentration of half-maximal effect
# Aromatase (Homo sapiens) = Aromatase (Homo sapiens) (UniProt P11511); test: qHTS assay to identify aromatase inhibitors (AID 743083); note: nearly all actives have a fitted effect of over 55% in size; note: potency is the fitted concentration of half-maximal effect
# Sequence of Aromatase (Homo sapiens) (P11511 whole entry, looked up): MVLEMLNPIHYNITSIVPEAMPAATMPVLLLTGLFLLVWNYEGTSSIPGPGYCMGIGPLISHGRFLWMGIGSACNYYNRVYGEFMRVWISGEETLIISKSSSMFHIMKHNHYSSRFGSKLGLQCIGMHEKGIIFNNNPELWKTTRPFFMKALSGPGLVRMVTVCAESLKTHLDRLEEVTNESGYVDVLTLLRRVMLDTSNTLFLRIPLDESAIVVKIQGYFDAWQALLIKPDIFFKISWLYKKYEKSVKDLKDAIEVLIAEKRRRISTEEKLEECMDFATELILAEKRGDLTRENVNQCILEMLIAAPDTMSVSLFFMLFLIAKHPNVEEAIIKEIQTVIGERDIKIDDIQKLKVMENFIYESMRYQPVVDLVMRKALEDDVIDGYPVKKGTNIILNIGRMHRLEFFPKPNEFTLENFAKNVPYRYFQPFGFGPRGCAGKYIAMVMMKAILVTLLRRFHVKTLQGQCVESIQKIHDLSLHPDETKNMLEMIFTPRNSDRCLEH
# [12] = target: Estrogen receptor (Homo sapiens) (UniProt P03372); test: qHTS assay to identify small molecule antagonists of the estrogen receptor alpha (ER-alpha) signaling pathway (AID 743069; active = well fitted curve in the direction sought with a large enough effect in the signal ratio in the repeat runs, not every such curve was filed as active; inconclusive = weak or mixed curves, or effect the other way; inactive = no such curve, though single readings can be large or run the other way; the % refers to the signal ratio)
# Sequence of Estrogen receptor (Homo sapiens) (P03372 whole entry, looked up): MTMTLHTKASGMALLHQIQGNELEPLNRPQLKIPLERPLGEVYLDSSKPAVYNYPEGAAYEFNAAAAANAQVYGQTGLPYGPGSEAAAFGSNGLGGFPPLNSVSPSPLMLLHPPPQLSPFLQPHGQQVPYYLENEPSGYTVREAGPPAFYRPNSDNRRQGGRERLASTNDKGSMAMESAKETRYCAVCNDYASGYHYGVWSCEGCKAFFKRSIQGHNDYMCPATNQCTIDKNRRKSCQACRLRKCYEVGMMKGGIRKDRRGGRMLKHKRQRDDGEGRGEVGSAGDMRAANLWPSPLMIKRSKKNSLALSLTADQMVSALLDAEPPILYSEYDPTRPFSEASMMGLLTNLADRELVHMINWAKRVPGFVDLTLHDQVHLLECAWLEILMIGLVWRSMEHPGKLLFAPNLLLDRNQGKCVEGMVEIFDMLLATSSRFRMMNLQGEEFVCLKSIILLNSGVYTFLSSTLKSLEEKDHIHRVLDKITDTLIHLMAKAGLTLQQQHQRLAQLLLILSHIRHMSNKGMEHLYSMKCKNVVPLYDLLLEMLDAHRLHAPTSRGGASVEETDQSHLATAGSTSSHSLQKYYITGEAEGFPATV
# Summary of the method: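 Fluorescence intensity from a beta-lactamase FRET substrate served as the read-out. Cells: HEK293 with stably integrated ER-alpha-UAS-bla reporter. Agonist 17beta-estradiol was co-added with compounds; incubation 18 hr at 37C, substrate 2 hr at room temperature.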
# [13] = target: Estrogen receptor (Homo sapiens) (UniProt P03372); test: qHTS assay to identify small molecule agonists of the estrogen receptor alpha (ER-alpha) signaling pathway (AID 743075; calls by dose curve; note: potency is the fitted concentration of half-maximal effect)
# [14] = target: Estrogen receptor (Homo sapiens) (UniProt P03372); test: qHTS assay to identify small molecule agonists of the estrogen receptor alpha (ER-alpha) signaling pathway using the BG1 cell line (AID 743079); note: nearly all actives have a fitted effect of over 20% in size; note: potency is the fitted concentration of half-maximal effect
# [15] = qHTS assay to identify small molecule antagonists of the estrogen receptor alpha (ER-alpha) signaling pathway using the BG1 cell line (AID 743080; calls by dose curve;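 note: BG1 cells stimulated with 17beta-estradiol alongside compound; nearly all actives have a fitted effect of over 25% in size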; note: potency is the fitted concentration of half-maximal effect)
# Summary of the method: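 Luciferase inhibition measured with ONE-Glo after 30 min at RT in BG1Luc4E2 cells given test compounds and 17beta-estradiol for 21.5 h at 37 C; CellTiter-Fluor viability read in the same wells beforehand.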
# [16] = target: Androgen receptor (Homo sapiens) (UniProt P10275); test: qHTS assay to identify small molecule antagonists of the androgen receptor (AR) signaling pathway (AID 743035; active = well fitted inhibition curve with a large enough effect in the signal ratio in the repeat runs, not every such curve was filed as active; inconclusive = weak or mixed curves, or effect the other way; inactive = no such curve, though single readings can be large or run the other way; the % refers to the signal ratio)
# Sequence of Androgen receptor (Homo sapiens) (P10275 whole entry, looked up): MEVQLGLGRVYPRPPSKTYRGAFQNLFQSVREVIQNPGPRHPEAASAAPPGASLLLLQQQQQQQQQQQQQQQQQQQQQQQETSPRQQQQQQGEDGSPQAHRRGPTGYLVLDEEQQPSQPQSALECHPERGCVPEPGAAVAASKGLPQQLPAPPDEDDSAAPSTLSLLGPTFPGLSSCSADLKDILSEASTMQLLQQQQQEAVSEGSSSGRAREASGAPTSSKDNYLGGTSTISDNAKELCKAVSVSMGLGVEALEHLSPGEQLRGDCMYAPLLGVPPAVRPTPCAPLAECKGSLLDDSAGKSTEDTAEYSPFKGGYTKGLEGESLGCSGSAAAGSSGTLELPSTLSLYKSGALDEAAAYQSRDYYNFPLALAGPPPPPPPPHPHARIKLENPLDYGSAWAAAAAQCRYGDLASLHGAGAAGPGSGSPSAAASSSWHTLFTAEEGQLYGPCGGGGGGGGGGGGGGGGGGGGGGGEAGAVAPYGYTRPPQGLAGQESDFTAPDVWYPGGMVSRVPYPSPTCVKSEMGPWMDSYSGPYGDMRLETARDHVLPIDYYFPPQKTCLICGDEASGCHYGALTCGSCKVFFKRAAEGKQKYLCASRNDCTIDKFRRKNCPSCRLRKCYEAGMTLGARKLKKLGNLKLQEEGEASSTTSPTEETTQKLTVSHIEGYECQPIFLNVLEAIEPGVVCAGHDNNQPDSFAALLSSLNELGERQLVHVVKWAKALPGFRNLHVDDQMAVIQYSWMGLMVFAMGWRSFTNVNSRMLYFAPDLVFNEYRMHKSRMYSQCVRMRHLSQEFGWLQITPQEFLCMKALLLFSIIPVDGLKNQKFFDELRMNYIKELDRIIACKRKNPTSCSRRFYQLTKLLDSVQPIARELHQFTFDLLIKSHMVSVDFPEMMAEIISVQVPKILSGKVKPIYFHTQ
# Summary of the method: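 Reporter HEK293 cells were exposed to compounds and R1881 overnight (16 h, 37C); beta-lactamase activity was then quantified by FRET fluorescence.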
# [17] = target: Androgen receptor (Homo sapiens) (UniProt P10275); test: qHTS assay to identify small molecule agonists of the androgen receptor (AR) signaling pathway (AID 743036; active = well fitted activation curve with a large enough effect in the signal ratio in the repeat runs, with a control signal flat, not every such curve was filed as active; inconclusive = weak or mixed curves, or effect the other way; inactive = no such curve, though single readings can be large or run the other way; the % refers to the signal ratio)
# Summary of the method: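 Quantitative HTS of the Tox21 10K library in HEK293 cells bearing a stably integrated UAS-controlled beta-lactamase reporter. Compound exposure lasted 16 h at 37C. Reporter activity was detected by FRET substrate fluorescence after 2 h at room temperature.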
# [18] = target: Androgen receptor (Homo sapiens) (UniProt P10275); test: qHTS assay to identify small molecule agonists of the androgen receptor (AR) signaling pathway using the MDA cell line (AID 743040; note: nearly all actives have a fitted effect of over 20% in size)
# Summary of the method: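 Stable MMTV-luciferase reporter in MDA-kb2 cells; note the promoter carries GR as well as AR response elements. 16 h compound treatment, 37C, 0% CO2; ONE-Glo luminescence endpoint.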
# [19] = target: Androgen receptor (Homo sapiens) (UniProt P10275); test: qHTS assay to identify small molecule antagonists of the androgen receptor (AR) signaling pathway using the MDA cell line (AID 743042; note: nearly all actives have a fitted effect of over 55% in size)
# Summary of the method: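 Antagonist mode: compounds plus R1881 agonist added to MDA-kb2 AR-luc cells, incubated 16 h at 37C. Luciferase reporter luminescence quantified, with multiplexed CellTiter-Fluor readout for cell viability.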
SMILES,Potency [1],Potency [2],Potency [3],Potency [4],Potency [5],Potency [6],Potency [7],Potency [8],outcome [9],Potency [10],Potency [11],Potency (Aromatase (Homo sapiens)),Potency [12],Potency [13],Potency [14],Potency [15],outcome [16],outcome [17],outcome [18],outcome [19]
C=C(C#N)C(=O)OCC,inactive,inactive and 43.3 µM (active),inactive and 43.3 µM (active),inactive and 24.3 µM (active),inactive,inactive,inactive,inactive,inactive,inactive,inactive,inactive,,,,,,,,
CC(C)(C)C1CCC(O)CC1 (configuration not stated),inactive,inactive,inactive,inactive,inactive,inactive,,inactive,inactive,inactive,inactive,inactive,inactive,inactive,inactive,inactive,,,,
CC(C)(CO)COC(=O)C(C)(C)CO,inactive,inactive,inactive,inactive,inactive,inactive,,inactive,inactive,inactive,inactive,inactive,inactive,inactive,inactive,inactive,inactive,inactive,inactive,inactive
OC[C@@H](O)[C@H](O)[C@H](O)[C@@H](O)CO,inactive,inactive,inactive,inactive,inactive,inactive,inactive,inactive,inactive,inactive,inactive,inactive,inactive,inactive,inactive,inactive,,,,
CC1CC(OC(=O)c2ccccc2O)CC(C)(C)C1 (configuration not stated),inactive,inactive,inactive,inactive,inactive,inactive,,,inactive,inactive,inactive,inactive,,,,,,,,
c1ccc2[nH]cnc2c1,inactive,inactive,inactive,inactive,inactive,inactive,,inactive,inactive,inactive,inactive,inactive,,,,,,,,
Oc1ccc(OCc2ccccc2)cc1,inactive,2.54 µM (active) and 8.45 µM (active),,4.52 µM (active) and 11.9 µM (active),inactive,inactive,9.02 µM (active),,,inactive,inactive,inactive,inactive,11.4 µM [activator] (active) and 53.8 µM [inconclusive] (active),8.04 µM (active) and 9.48 µM (active),,,inactive,inactive,inactive
CC1(C)CC(N=C=O)CC(C)(CN=C=O)C1 (configuration not stated),inactive,inactive,inactive,inactive,,inactive,inactive,inactive,inactive,inactive,inactive,inactive,inactive,inactive,inactive,inactive,,,,
CCCCOCCOCCOC(=O)CCCCC(=O)OCCOCCOCCCC,inactive,inactive,,inactive,inactive,inactive,inactive,inactive,inactive,inactive,inactive,inactive,inactive,inactive,inactive,inactive,,,,
Cc1cc(Cc2ccc(N)c(C)c2)ccc1N,inactive,61.1 µM (active),,61.1 µM (active) and 68.6 µM (active),inactive,inactive,inactive,inactive,inactive,inactive,inactive,,,,,,,,,
CC1=C(CC(=O)O)c2cc(F)ccc2/C1=C\c1ccc(S(C)=O)cc1 (configuration not stated),inactive,inactive and 68.6 µM (active),6.86 µM (active),inactive and 24.3 µM (active),,inactive,,inactive,inactive,inactive,inactive,inactive,,,,,,,,
CC#C[C@]1(O)CC[C@H]2[C@@H]3CCC4=CC(=O)CCC4=C3[C@@H](c3ccc(N(C)C)cc3)C[C@@]21C,5.35 µM (active),5.96 µM (active) and 30.6 µM (active),9.44 µM (active) and 48.6 µM (active),5.96 µM (active) and 21.7 µM (active),,,,4.73 µM (active) and 24.3 µM (active),inactive,inactive,inactive,11.9 µM (active) and 30.6 µM (active),,inactive,,16.8 µM (active) and 68.6 µM (active),,,,
O=C(Oc1ccccc1)c1ccc(O)cc1,inactive,inactive,inactive,inactive,,inactive,inactive,inactive,inactive,inactive,inactive,inactive,,,,,,,,
O=C(c1cc(O)c(O)c(O)c1)c1ccc(O)c(O)c1O,inactive,48.4 µM (active) and 13.7 µM (active),30.5 µM (active) and 13.7 µM (active),30.5 µM (active) and 13.7 µM (active),,inactive,,43.1 µM (active) and 68.6 µM (active),inactive,inactive,68.4 µM (active) and 61.1 µM (active),inactive,inactive,inactive,inactive,inactive,,,,
c1ccc2ccccc2c1,inactive,inactive,inactive,inactive,,inactive,inactive,inactive,inactive,inactive,inactive,inactive,inactive,inactive,inactive,inactive,,,,
NCCNCCNCCNCCN,inactive,inactive,,inactive,inactive,inactive,,inactive,inactive,inactive,inactive,inactive,,,,,inactive,inactive,inactive,inactive
Clc1ccc(Cl)c(Cl)c1Cl,inactive,inactive,inactive,inactive,,inactive,inactive,inactive,inactive,inactive,inactive,inactive,,,,,,,,

SMILES,Potency [1],Potency [2],Potency [3],Potency [4],Potency [5],Potency [6],Potency [7],Potency [8],outcome [9],Potency [10],Potency [11],Potency (Aromatase (Homo sapiens)),Potency [12],Potency [13],Potency [14],Potency [15],outcome [16],outcome [17],outcome [18],outcome [19]
Nc1c(S(=O)(=O)O)cc(Br)c2c1C(=O)c1ccccc1C2=O,inactive,inactive,inactive,inactive,,30.6 µM (active),inactive and 61.1 µM (active),inactive,inactive,inactive,27.3 µM (active),inactive,inactive,inactive,inactive,inactive,,,,
CCCCOCCO,inactive,inactive,inactive,inactive,,inactive,inactive,inactive,inactive,inactive,inactive,inactive,inactive,inactive,inactive,inactive,,,,
CC(C)n1c(/C=C/[C@@H](O)C[C@@H](O)CC(=O)O)c(-c2ccc(F)cc2)c2ccccc21,inactive,1.06 µM (active) and 6.11 µM (active),9.4 nM (active) and 3.06 µM (active),3.35 µM (active) and 8.63 µM (active),,inactive,,13.3 µM (active) and 21.7 µM (active),inactive,inactive,inactive,,,,,,,,,
CS(=O)(=O)Nc1ccc([N+](=O)[O-])cc1Oc1ccccc1,inactive,inactive,inactive,inactive,,inactive,,inactive,inactive,inactive,inactive,inactive,,,,,,,,
C=C1C2CCC(C2)C1(C)C (configuration not stated),inactive,inactive,inactive,inactive,,inactive,inactive,inactive,inactive,inactive,inactive,inactive,inactive,inactive,inactive,inactive,,,,
OC1CCCC1,inactive,inactive,,inactive,inactive,inactive,inactive,inactive,inactive,inactive,inactive,inactive,inactive,inactive,inactive,inactive,,,,
CCCCC/C=C\C/C=C\CCCCCCCC(=O)OC,inactive,30.6 µM (active),30.6 µM (active),21.7 µM (active),,inactive,inactive,,inactive,inactive,inactive,inactive,inactive,inactive,inactive,inactive,,,,
CCCCNC(N)=O,inactive,inactive,inactive,inactive,,inactive,inactive,inactive,inactive,inactive,inactive,inactive,,,,,,,,
O=C1N=C(O)CN1/N=C/c1ccc(-c2ccc([N+](=O)[O-])cc2)o1,inactive,61.1 µM (active),inactive and 68.6 µM (active),26.6 µM (active) and 27.3 µM (active),inactive,,,27.3 µM (active),inactive,inactive,48.6 µM (active),inactive,,,,,,,,
O=[N+]([O-])C(CO)(CO)CO,inactive,inactive and 68.6 µM (active),,inactive and 68.6 µM (active),inactive,inactive,inactive,inactive,inactive,inactive,inactive,inactive,inactive,inactive,inactive,inactive,,,,
Oc1ccc2ccccc2c1,inactive,inactive,,inactive,inactive,inactive,inactive,,,inactive,inactive,inactive,,,,,,inactive,inactive,inactive
Cn1c([N+](=O)[O-])cnc1COC(N)=O,inactive,inactive,inactive,inactive,,inactive,,inactive,inactive,inactive,inactive,inactive,inactive,inactive,inactive,inactive,,,,
COCC(C)O (configuration not stated),inactive,inactive,inactive,inactive,,inactive,inactive,inactive,inactive,inactive,inactive,inactive,inactive,inactive,inactive and 61.1 µM (active),inactive,,,,
CN(CCOc1ccc(CC2SC(=O)NC2=O)cc1)c1ccccn1 (configuration not stated),inactive,inactive and 60.8 µM (active),inactive and 60.8 µM (active),27.1 µM (active),,inactive,inactive,54.2 µM (active),inactive,inactive,inactive,,inactive,inactive,inactive,inactive,,,,
CCC(C)C=O (configuration not stated),inactive,inactive,,inactive,inactive,inactive,inactive,inactive,inactive,inactive,inactive,inactive,inactive,inactive,inactive,inactive,,,,
Cc1ccc(C(=O)O)o1,inactive,inactive,inactive,inactive,,inactive,,inactive,inactive,inactive,inactive,inactive,,,,,,,,
COC(=O)c1ccccc1O,inactive,inactive,inactive,inactive,,inactive,,inactive,inactive,inactive,inactive,inactive,inactive,inactive,23.7 µM (active) and inactive,inactive,,,,
